Only a selection was taken, and hits are over-represented in it overall.
YopH inh = YopH tyrosine phosphatase inhibitors, primary screen, biochemical, fluorescence Ex485/Em525. YopH tyrosine phosphatase [Yersinia enterocolitica]. inhibition, % (concentration not given with the values). 0.16% of 140,000 active. AID 898, 2007; in the data active = inhibition above about 50%
RmlCD inh 1536 = M. tuberculosis RmlC/RmlD coupled enzyme inhibitors, primary screen, biochemical, compound mixtures, 384-well, from 1536-well plates; dTDP-4-dehydrorhamnose reductase (Mycobacterium tuberculosis (strain ATCC 25618 / H37Rv)) …; RmlC+RmlD coupled enzyme assay, percent inhibition; primary screen in compound mixtures; inhibition, % at 3.6 µM; 0.03% of 160,000 active; AID 1533, 2009; in the data active = inhibition mostly above about 34%, no sharp cut-off
Target sequence (P9WH09 whole entry, looked up): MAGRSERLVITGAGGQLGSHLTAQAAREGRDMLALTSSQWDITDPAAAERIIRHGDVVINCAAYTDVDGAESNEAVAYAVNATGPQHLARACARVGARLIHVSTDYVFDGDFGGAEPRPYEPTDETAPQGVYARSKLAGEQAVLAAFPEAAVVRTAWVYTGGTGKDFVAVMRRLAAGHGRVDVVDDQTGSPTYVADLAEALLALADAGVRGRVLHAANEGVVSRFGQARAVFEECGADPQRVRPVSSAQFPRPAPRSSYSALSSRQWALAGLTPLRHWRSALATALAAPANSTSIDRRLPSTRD
Target sequence (P9WH11 whole entry, looked up): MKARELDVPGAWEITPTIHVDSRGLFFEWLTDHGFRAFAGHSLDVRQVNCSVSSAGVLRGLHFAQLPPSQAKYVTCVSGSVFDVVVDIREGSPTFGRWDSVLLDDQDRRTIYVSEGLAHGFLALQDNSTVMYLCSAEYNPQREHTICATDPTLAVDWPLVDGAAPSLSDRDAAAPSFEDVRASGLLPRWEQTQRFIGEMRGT
* = called active by the depositor; · = not tested or not shown.

SMILES | YopH inh | RmlCD inh 1536
O=c1c2c([N+](=O)[O-])cc([N+](=O)[O-])cc2sn1-c1ccc(Br)cc1 | -5 | 17
CCOc1ccc(C(=O)c2ccc(OCC)c(N)c2)cc1N | -16 | -3
COc1ccc(-n2c(=O)c3ccccc3n(CC(=O)NCc3ccco3)c2=O)cc1 | · | -1
O=C(/C=C/c1ccc([N+](=O)[O-])cc1)OCC(=O)N1c2ccccc2Sc2ccccc21 | 53* | -7
Cc1noc(C)c1C(=O)NCCc1ccccc1 | 9 | -3
CCC(=O)Nc1nonc1-c1nc2ccccc2n1CCC(C)C | 57* | -6
CC1CC(N(C(=O)c2ccc(Cl)cc2)c2ccccc2)c2ccccc2N1C(=O)c1ccco1 (configuration not stated) | 12 | -6
CCOc1ccccc1C1C(C#N)=C(N)Nc2onc(-c3ccccc3)c21 (configuration not stated) | 65* | ·

Assay outcomes deposited in PubChem by several laboratories.
